Results filed as inconclusive are left out. A call without a number means that no potency is given here. Unmarked numbers belong to inactive results. Activity calls are given as the source filed them. The call rests on the fitted dose curve; in most records, active means well fitted cell-killing curve with a large enough effect in the repeat runs; inconclusive means weak or mixed curves; inactive means flat fitted curve, though single readings scatter.
Potency means the concentration at half of the fitted maximal effect.

This assay in a line: qHTS RealTime-Glo MT Cell Viability Assay in HepG2 cells - 16 hour (AID 1224885). Further: nearly all actives have a fitted effect of over 50% in size. Particulars: RealTime-Glo luminescence; series mostly up to 76.8 µM. From the text:
U.S. Tox21 Program National Center for Advancing Translational Sciences [NCATS] NIH Chemical Genomics Center [NCGC] U.S. Environmental Protection Agency [EPA] National Institutes of Environmental Health Sciences [NIEHS] National Toxicology Program [NTP] U.S. Food and Drug Administration [FDA] Tox21 Assay Overview: Measure of cell viability is critical in the cell-base assay. Analysis of cell viability is necessary for the characterization of cell responses to cytotoxic drugs and environmental stress. A RealTime-Glo MT Cell Viability Assay to monitor cell viability in real time of continues cell culture during 40 hours of compound treatment was used to screen Tox21 10K library compounds in HepG2 cells. The RealTime-Glo MT Cell Viability Assay is a nonlytic, homogeneous, bioluminescent method to measure cell viability in real time using a simple, plate-based method. The assay involves adding NanoLuc luciferase and a cell-permeant prosubstrate to cells in culture. Viable cells reduce the proprietary prosubstrate to generate a substrate for NanoLuc luciferase. This substrate diffuses from cells into the surrounding culture medium, where it is rapidly used by the NanoLuc Enzyme to produce a luminescent signal. The signal correlates with the number of viable cells, making the assay well suited for cytotoxicity studies.
Tox21 Assay Protocol Summary: The mixture of HepG2 cell suspension and reagents were dispensed at 600cells/6 ul/well in 1536-well tissue culture treated black solid bottom plates using a Multidrop dispenser. After the assay plates were incubated at a 37 C/5% CO2 incubator for 5 hours, 23 nL of compounds dissolved in DMSO, positive and negative controls was transferred to the assay plate by a pintool work station. The plates were incubated at 37 C for 40 hours. The luminescence intensity were measured at 0h, 8h, 16h, 24h, 32h and 40h time points using ViewLux plate reader during compound treatment.
For orientation: qHTS replaces the single test concentration by a dilution series.
As for `COc1ccc(-n2nc(C(F)F)cc2-c2ccc(S(C)=O)cc2)cc1` (stereo not given), the Potency result was “inactive”. The same measure, in the same setting: the entry for `O=C(O)c1ccc(O)cc1O` is “inactive”; for `O=C(CCS)OCC(COC(=O)CCS)(COC(=O)CCS)COC(=O)CCS` it is “inactive”. On the same count and under the same terms, the value for `CN(C)CC/C=C1\c2ccccc2Sc2ccc(Cl)cc21` was 23.9 µM (active). On the same count and under the same terms, the value for `Cc1c[nH]c2ccccc12` was “inactive”. In the case of `CC[C@H]1OC(=O)[C@H](C)[C@@H](O[C@H]2C[C@@](C)(OC)[C@@H](O)[C@H](C)O2)[C@H](C)[C@@H](O[C@@H]2O[C@H](C)C[C@H](N(C)C)[C@H]2O)[C@](C)(O)C[C@@H](C)/C(=N\OCOCCOC)[C@H](C)[C@@H](O)[C@]1(C)O`, the Potency result was “inactive”. On the same count and under the same terms, the entry for `O=[N+]([O-])c1ccc2ncccc2c1` is “inactive”; for `CCCCCCCCCCCSCC(=O)O` it is “inactive”; for `BrC(Br)C(Br)Br` it is “inactive”. Consider `CCCCCCCCCCCCCCN(C)C`, for which the activity change, negative = cytotoxic was -0.238% [at 15.8 µM].

Regarding `Cc1ccc2c(c1[N+](=O)[O-])C(=O)c1ccccc1C2=O`, the Potency entry was “inactive”. On the same count and under the same terms, the entry for `Cc1cccc(C)c1NC(=O)c1cc(S(N)(=O)=O)c(Cl)cc1O` is “inactive”. The same measure, in the same setting: the value for `CCOC(=O)c1c(N)sc2c1CCN(Cc1ccccc1)C2` was “inactive”. Same read-out and setting: the figure for `O=[N+]([O-])C1(Br)COCOC1` is 49 µM (active); for `O=C1c2ccccc2C(=O)c2c(O)ccc(O)c21` it is “inactive”; for `SCCc1cnccn1` it is “inactive”.

As for `CC1CCCO1` (stereo not given), the Potency entry was “inactive”. On the same count and under the same terms, the value for `CC12CC3CC(C)(C1)CC(N)(C3)C2` was “inactive”; that for `ClC1=C(Cl)C1(Cl)Cl` was “inactive”.

`O=C(O)/C=C/c1ccc(O)c(O)c1`: the Potency result is “inactive”.

Turning to `CC1CCC(C(C)CS)CC1S` (stereo not given), the Potency entry is “inactive”. On the same count and under the same terms, the entry for `O=C(NS(=O)(=O)/C=C/c1ccccc1)c1ccc(F)cc1Cl` is “inactive”.

In the case of `CCCCCCCC/C=C\CCCCCCCC(=O)OCCO`, the Potency entry is “inactive”. Turning to `CC(=O)NNC(C)=O`, the Potency entry is “inactive”. Regarding `CSCC[C@H](NC(=O)[C@H](Cc1c[nH]c2ccccc12)NC(=O)CCNC(=O)OC(C)(C)C)C(=O)N[C@@H](CC(=O)O)C(=O)N[C@@H](Cc1ccccc1)C(N)=O`, the Potency result is “inactive”. Same read-out and setting: the value for `Cc1cc(CCC(=O)OCCOCCOCCOC(=O)CCc2cc(C)c(O)c(C(C)(C)C)c2)cc(C(C)(C)C)c1O` was “inactive”; that for `COc1cc(OC)c2ccc(=O)oc2c1` was “inactive”; that for `CCO[Si](C)(CCCOCC1CO1)OCC` (stereo not given) was “inactive”. The same measure, in the same setting: the entry for `O=C(O)c1cccc(C[C@@H]2COc3ccc(OCc4nc5cc(F)ccc5s4)cc3[C@@H]2O)c1` is “inactive”. On the same count and under the same terms, the entry for `CC(C)OC(=O)c1ccccc1C(=O)OC(C)C` is “inactive”. On to `CC(C)(C)S`, for which the Potency result is “inactive”.

Turning to `COC(=O)c1sccc1S(N)(=O)=O`, the Potency entry is “inactive”. On the same count and under the same terms, the entry for `C=CC(=O)NC(C)C` is “inactive”; for `O=C1CC[C@@H](C(=O)O)N1` it is “inactive”.

For `CCN(CC)C(=O)/C(C#N)=C/c1cc(O)c(O)c([N+](=O)[O-])c1`, the Potency result was “inactive”. Same read-out and setting: the value for `Nc1nc(-c2ccc([N+](=O)[O-])cc2)cs1` was “inactive”; that for `COc1ccc(N)c([N+](=O)[O-])c1` was “inactive”; that for `O=C(O)CCS` was “inactive”. `COc1ccc(C)cc1`: the Potency entry is “inactive”. On the same count and under the same terms, the entry for `COc1ccc(CCN(C)CCCN2CCc3cc(OC)c(OC)cc3CC2=O)cc1OC` is “inactive”.

The values above are taken from PubChem BioAssay (Tox21).
